From PubChem BioAssay
PP1 inh: PP1-alpha phosphatase inhibitors, primary screen, counter-screen for PP5 inhibitor project, biochemical, fluorescence, OMFP substrate, single point | 320,000 compounds, 0.9% hits | inhibition, % at 6.7 µM | Serine/threonine-protein phosphatase PP1-alpha catalytic subunit (Homo sapiens), P62136 | purified PP1alpha;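 active = inhibition above the mean inhibition of all tested compounds plus 3 SD, computed separately for each screening campaign, cut at about 15% in these data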
DNA FID counter: compounds displacing fluorescent DNA intercalator, primary screen, artefact control for HCV NS3 helicase inhibitor project, biochemical, FID fluorescence. DNA fluorescent intercalator displacement. inhibition, % at 7.9 µM. 290,000 compounds, 0.17% hits. AID 1845, 2009; in the data active = inhibition above about 37%;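 note: higher means more ethidium bromide displaced from hairpin DNA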
PP5 primary: PP5 phosphatase inhibitors, primary screen, biochemical, fluorescence | Serine/threonine-protein phosphatase 5 (Homo sapiens), P53041 | purified PP5c, OMFP substrate fluorescence | inhibition, % at 6.7 µM | 320,000 compounds, 0.18% hits | AID 1987, 2009;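 active = inhibition above the campaign's mean inhibition across all tested compounds plus 3 SD, cut at about 9.5% in these data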
Target sequence (P53041 whole entry, looked up): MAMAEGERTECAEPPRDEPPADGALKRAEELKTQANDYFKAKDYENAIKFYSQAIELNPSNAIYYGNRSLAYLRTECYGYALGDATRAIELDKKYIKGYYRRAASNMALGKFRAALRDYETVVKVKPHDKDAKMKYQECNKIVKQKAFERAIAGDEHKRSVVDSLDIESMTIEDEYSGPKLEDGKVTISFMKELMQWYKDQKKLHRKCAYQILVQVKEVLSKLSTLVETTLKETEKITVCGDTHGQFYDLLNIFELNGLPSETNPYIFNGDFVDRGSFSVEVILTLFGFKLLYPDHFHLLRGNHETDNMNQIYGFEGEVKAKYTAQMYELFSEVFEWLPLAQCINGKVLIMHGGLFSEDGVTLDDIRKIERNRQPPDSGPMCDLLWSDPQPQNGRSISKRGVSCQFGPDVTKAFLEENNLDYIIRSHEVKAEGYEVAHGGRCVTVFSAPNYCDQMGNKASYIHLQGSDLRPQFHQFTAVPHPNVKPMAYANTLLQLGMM
TMEM16A act: TMEM16A chloride channel activators or potentiators, primary screen, cell-based, HTS. Anoctamin-1 (Mus musculus), Q8BHY3. HEK293 TMEM16A/YFP-H148Q/I152L, iodide quench fluorescence; stronger effect = lower value. B-score at 10 µM. 340,000 compounds, 0.3% hits;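 active = fluorescence-ratio B-score plate-corrected deviation score at least 3 library SD below zero, with starting fluorescence score within 5 deviations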;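 note: channel opened by trigger with iodide after compound preincubation; score built on the fluorescence ratio of max minus min over baseline; more negative score means more quench and so TMEM16A activation or potentiation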
PREPL inh: PREPL enzyme inhibitors, primary screen, biochemical, fluorescence polarization; recombinant PREPL, fluorescence polarization activity-based probe; inhibition, % at 5.96 µM; Prolyl endopeptidase-like (Homo sapiens), Q4J6C6; 320,000 compounds, 0.68% hits; AID 2751, 2010; in the data active = inhibition above about 43%
TMEM16A inh: TMEM16A chloride channel inhibitors, primary screen, cell-based, HTS. Anoctamin-1 (Mus musculus), Q8BHY3. HEK293 TMEM16A/YFP iodide influx fluorescence, ionomycin. normalized B-score (activity score, 25-100; higher = stronger inhibition) at 10 µM. 310,000 compounds, 1.2% hits. AID 588511, 2011;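 active = ratio plate-corrected score three or more library SD toward inhibition, starting fluorescence score within five deviations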;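 note: score derived from kinetic fluorescence span divided by baseline fluorescence per well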
Numbers stand for hits. An excerpt weighted towards active compounds, which were near 2.7% of everything screened.

N#Cc1nc(Cc2cccc3ccccc23)oc1N1CCCCC1 was read as PP1 inh inactive, DNA FID counter inactive, PP5 primary inactive, TMEM16A act -23, PREPL inh inactive and TMEM16A inh 100.
Cc1ccc(C)n1NC(=O)c1cccs1 was read as PP1 inh inactive, DNA FID counter inactive, PP5 primary inactive, TMEM16A act inactive, PREPL inh inactive and TMEM16A inh inactive.
For CCCCCCCCCCCCN1[C@@H](CC(=O)O)c2cc(C(F)(F)F)ccc2S1(=O)=O the results were PP1 inh inactive, PP5 primary inactive, TMEM16A act inactive, PREPL inh inactive and TMEM16A inh 100.
For c1csc(-c2nc(NCCCN3CCOCC3)c3ccccc3n2)c1 the results were PP1 inh inactive, DNA FID counter 61, PP5 primary inactive, TMEM16A act inactive, PREPL inh inactive and TMEM16A inh inactive.
`Cc1c(/C=N/NC(=O)C(NC(=O)c2ccc3c(c2)OCO3)C(C)C)c2ccccc2n1C` (stereo unspecified) gave PP1 inh inactive, DNA FID counter inactive, PP5 primary inactive, TMEM16A act -5.74, PREPL inh inactive and TMEM16A inh inactive.
For COc1cc(CNCCO)cc(Cl)c1OCc1ccc(Cl)cc1Cl the results were PP1 inh inactive, DNA FID counter 43.4, PP5 primary inactive, TMEM16A act inactive, PREPL inh inactive and TMEM16A inh inactive.
O=C(CNc1ccc2c(c1)OCO2)N/N=C\c1ccccc1Cl was read as PP1 inh inactive, DNA FID counter inactive, PP5 primary inactive, TMEM16A act inactive, PREPL inh 50.1 and TMEM16A inh inactive.
For CC(C)(C)OC(=O)C[C@@H]1C/C=C\C[C@@H](CC(=O)N(CCO)Cc2ccccc2)C(=O)N[C@H](C(C)(C)C)COC1=O the results were TMEM16A act inactive and PREPL inh inactive.
O=C(c1ccccc1Br)N1CCc2c([nH]c3ccccc23)C1 was read as PP1 inh inactive, DNA FID counter inactive, PP5 primary inactive, TMEM16A act inactive, PREPL inh inactive and TMEM16A inh inactive.
For O=C(O)CCCCCCCCCCP(=O)(c1ccccc1)c1ccccc1 the results were PP1 inh inactive, DNA FID counter inactive, PP5 primary inactive, TMEM16A act inactive, PREPL inh inactive and TMEM16A inh inactive.
Screening COc1ccc(Cl)cc1Nc1nc(N)c2ccccc2n1 returned PP1 inh inactive, DNA FID counter 36.8, PP5 primary inactive, TMEM16A act inactive, PREPL inh inactive and TMEM16A inh inactive.
Screening CN1CCN(Cc2cc(COCc3ccccc3)c3cccnc3c2O)CC1 returned PP1 inh 22, DNA FID counter inactive, PP5 primary inactive, TMEM16A act inactive, PREPL inh 47 and TMEM16A inh inactive.
`O=C1NC(=Nc2ccccc2Cl)S/C1=C\c1cccc([N+](=O)[O-])c1O` gave PP1 inh inactive, DNA FID counter inactive, PP5 primary inactive, TMEM16A act inactive, PREPL inh inactive and TMEM16A inh 25.
Screening COc1ccc(Cn2nnnc2C(c2cc3cccc(C)c3[nH]c2=O)N2CCOCC2)cc1 (stereo unspecified) returned PP1 inh inactive, DNA FID counter inactive, PP5 primary inactive, TMEM16A act inactive, PREPL inh inactive and TMEM16A inh inactive.
O=C(Nc1nc2c(F)cc(F)cc2s1)C1CCN(C(=O)c2ccc(F)cc2)CC1 was read as PP1 inh inactive, PP5 primary inactive, TMEM16A act inactive, PREPL inh inactive and TMEM16A inh inactive.
`CCOc1ccc(NC(=O)CN(C)C(=O)C(C)Oc2ccc(Cl)cc2)cc1OCC` (stereo unspecified) gave TMEM16A act inactive.
For Cc1ccc(S(=O)(=O)N2CCC(C(=O)OCC(=O)NCCc3ccccc3)CC2)cc1C the results were PP1 inh inactive, PP5 primary inactive, TMEM16A act inactive, PREPL inh inactive and TMEM16A inh inactive.
CCn1c(=O)c(C(=O)Nc2nc3ccccc3[nH]2)c(O)c2ccccc21 was read as PP1 inh inactive, DNA FID counter inactive, PP5 primary inactive, TMEM16A act -7.84, PREPL inh inactive and TMEM16A inh inactive.
`Cc1ccc(SCC(=O)Nc2ccc(N3CCN(C)CC3)c(F)c2)c(C)c1` gave PP1 inh inactive, DNA FID counter 38.9, PP5 primary inactive, TMEM16A act inactive, PREPL inh inactive and TMEM16A inh inactive.
For C(=Nc1cccc2c(N=Cc3ccco3)cccc12)c1ccco1 the results were PP1 inh inactive, DNA FID counter inactive, PP5 primary inactive, TMEM16A act inactive, PREPL inh 55 and TMEM16A inh inactive.
CCN1CCN(Cc2ccc(NC(=O)c3cc(NC(=O)c4nccnc4N)cc(OC)c3)cc2C(F)(F)F)CC1 was read as PP1 inh inactive, PP5 primary inactive, TMEM16A act inactive, PREPL inh inactive and TMEM16A inh inactive.
Cc1ccc(-c2nn(-c3ccccc3)cc2C2CC(c3ccccc3)=NN2C(=O)CCC(=O)O)cc1 (stereo unspecified) was read as PP1 inh 17, DNA FID counter inactive, PP5 primary inactive, TMEM16A act inactive, PREPL inh inactive and TMEM16A inh inactive.
CCCCN(C(=O)c1cccc(N2C(=O)c3ccccc3C2=O)c1)c1c(N)n(CC(C)C)c(=O)[nH]c1=O was read as PP1 inh inactive, PP5 primary inactive, TMEM16A act inactive and PREPL inh inactive.
For C/C(=N\NC(=O)C1(C)NC(C)(C)Cc2ccccc21)c1ccccc1 (stereo unspecified) the results were PP1 inh inactive, DNA FID counter inactive, PP5 primary inactive, TMEM16A act inactive, PREPL inh inactive and TMEM16A inh inactive.
For O=C(Nc1cccc(-c2nc3ccccc3[nH]2)c1)c1cccc(NC(=O)c2ccco2)c1 the results were PP1 inh 16.0, DNA FID counter inactive, PP5 primary inactive, TMEM16A act inactive, PREPL inh inactive and TMEM16A inh inactive.
Screening O=C(CSc1nc2ccc(Cl)cc2[nH]1)Nc1ccc2[nH]c(=O)[nH]c2c1 returned PP1 inh inactive, PP5 primary inactive, TMEM16A act inactive, PREPL inh inactive and TMEM16A inh inactive.
